According to PubChem BioAssay (NCATS):
Records with an inconclusive call do not appear. The source made the active and inactive calls. The call rests on the fitted dose curve; in most records, active means well fitted cell-killing curve with a large enough effect; inconclusive means small, poorly fitted or top-dose-only effect, or effect the other way; inactive means flat fitted curve, though single readings scatter.

What was measured:
Assay in all cases: Primary qHTS to identify gynecologic anti-cancer compounds using libraries of approved drugs and bioactive compounds (AID 1345084); further: nearly all actives have a fitted effect of over 55% in size
CAOV3 = conditions: Gynecologic cancer cell panel viability, ATPlite luminescence, 48 h; series mostly up to 57.5 µM
Summary of the method: (§1)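 ATP-based viability (ATPlite), 1,000 cells/well, 16 h pre-incubation, 48 h compound at 37 C, 5% CO2, 15 min RT before read.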

CASKI = conditions: Gynecologic cancer cell panel viability, ATPlite luminescence, 48 h; series mostly up to 57.5 µM
Summary of the method: as §1

Es-2 = conditions: Gynecologic cancer cell panel viability, ATPlite luminescence, 48 h; series mostly up to 57.5 µM
Summary of the method: as §1

HeLa = conditions: Gynecologic cancer cell panel viability, ATPlite luminescence, 48 h; series mostly up to 57.5 µM
Summary of the method: as §1

Hek293T = conditions: Gynecologic cancer cell panel viability, ATPlite luminescence, 48 h, control line for the selectivity index; series mostly up to 57.5 µM
Summary of the method: as §1

JEG-3 = conditions: Gynecologic cancer cell panel viability, ATPlite luminescence, 48 h; series mostly up to 57.5 µM
Summary of the method: as §1

OV90 = conditions: Gynecologic cancer cell panel viability, ATPlite luminescence, 48 h; series mostly up to 57.5 µM
Summary of the method: as §1

PA-1 = conditions: Gynecologic cancer cell panel viability, ATPlite luminescence, 48 h; series mostly up to 57.5 µM
Summary of the method: as §1

SKOV3 = conditions: Gynecologic cancer cell panel viability, ATPlite luminescence, 48 h; series mostly up to 57.5 µM
Summary of the method: as §1

Tov-21-G = conditions: Gynecologic cancer cell panel viability, ATPlite luminescence, 48 h; series mostly up to 57.5 µM
Summary of the method: as §1

Tov112D = conditions: Gynecologic cancer cell panel viability, ATPlite luminescence, 48 h; series mostly up to 57.5 µM
Summary of the method: as §1
On the % scale 0 is the no-effect control and ±100 the full control effect.

C=C1[C@H]2CC[C@]3(O)[C@@](CC[C@@H]4[C@](C)(C(=O)O)CCC[C@]43C)(C2)[C@H]1OC(=O)/C(C)=C\C
inactive: Potency (CAOV3) | Potency (CASKI) | Potency (Es-2) | Potency (HeLa) | Potency (Hek293T) | Potency (JEG-3) | Potency (OV90) | Potency (PA-1) | Potency (SKOV3) | Potency (Tov-21-G) | Potency (Tov112D)

CC(C)C(=O)c1cn(CC(=O)COc2ccc(Oc3ccccc3)cc2)c2ccc(C(=O)O)cc12
inactive: Potency (CAOV3) | Potency (CASKI) | Potency (Es-2) | Potency (HeLa) | Potency (Hek293T) | Potency (JEG-3) | Potency (OV90) | Potency (PA-1) | Potency (SKOV3) | Potency (Tov-21-G) | Potency (Tov112D)

CC1OC(O[C@H]2[C@@H](O)C[C@@]3(C)C([C@H](O)C[C@]4(C)C3CC=C3C5CC(C)(C)CC[C@]5(C(=O)OC5OC(CO)C(O)C(O)C5OC5OCC(OC6OCC(OC7OCC(O)C(O)C7O)C(O)C6O)C(OC6OCC(O)(CO)C6O)C5O)CC[C@]34C)[C@]2(C)CO)C(O)C(O)C1O (some centres undefined)
inactive: activity change, negative = cytotoxicity (CAOV3) -2.76% [at 6.55 µM] | activity change, negative = cytotoxicity (CASKI) 1.71% [at 6.55 µM] | activity change, negative = cytotoxicity (Es-2) -1.65% [at 6.55 µM] | activity change, negative = cytotoxicity (HeLa) 2.57% [at 6.55 µM] | activity change, negative = cytotoxicity (Hek293T) -2% [at 6.55 µM] | activity change, negative = cytotoxicity (JEG-3) -1.46% [at 6.55 µM] | activity change, negative = cytotoxicity (OV90) 3.36% [at 6.55 µM] | activity change, negative = cytotoxicity (PA-1) 2.16% [at 6.55 µM] | activity change, negative = cytotoxicity (SKOV3) -0.54% [at 6.55 µM] | activity change, negative = cytotoxicity (Tov-21-G) -10.9% [at 6.55 µM] | activity change, negative = cytotoxicity (Tov112D) 7.32% [at 6.55 µM]

COc1cc(-c2cccc(O)c2)cc2c1OCO2
inactive: Potency (CAOV3) | Potency (CASKI) | Potency (Es-2) | Potency (HeLa) | Potency (Hek293T) | Potency (JEG-3) | Potency (OV90) | Potency (PA-1) | Potency (SKOV3) | Potency (Tov-21-G) | Potency (Tov112D)

COc1cc(C(O)C(CO)Oc2ccc(CCCO[C@@H]3O[C@@H](C)[C@H](O)[C@@H](O)[C@H]3O)cc2OC)ccc1O (some centres undefined)
inactive: Potency (CAOV3) | Potency (CASKI) | Potency (Es-2) | Potency (HeLa) | Potency (Hek293T) | Potency (JEG-3) | Potency (OV90) | Potency (PA-1) | Potency (SKOV3) | Potency (Tov-21-G) | Potency (Tov112D)

CC(NCc1ccc(OCc2cccc(F)c2)cc1)C(N)=O (centres undefined)
inactive: Potency (CAOV3) | Potency (CASKI) | Potency (Es-2) | Potency (HeLa) | Potency (Hek293T) | Potency (JEG-3) | Potency (OV90) | Potency (PA-1) | Potency (SKOV3) | Potency (Tov-21-G) | Potency (Tov112D)

COC(=O)c1ccc(O[C@@H]2O[C@H](CO)[C@@H](O)[C@H](O)[C@H]2O)c(OC)c1
inactive: Potency (CAOV3) | Potency (CASKI) | Potency (Es-2) | Potency (HeLa) | Potency (Hek293T) | Potency (JEG-3) | Potency (OV90) | Potency (PA-1) | Potency (SKOV3) | Potency (Tov-21-G) | Potency (Tov112D)

C=CC1(C)CC(O)C2(CCC3C(C)(C(=O)O)CCCC3(C)C2=O)C1 (centres undefined)
inactive: Potency (CAOV3) | Potency (CASKI) | Potency (Es-2) | Potency (HeLa) | Potency (Hek293T) | Potency (JEG-3) | Potency (OV90) | Potency (PA-1) | Potency (SKOV3) | Potency (Tov-21-G) | Potency (Tov112D)

CNC(=O)[C@H]1O[C@@H](n2cnc3c(NCc4ccc(N)c(I)c4)ncnc32)[C@H](O)[C@@H]1O
inactive: activity change, negative = cytotoxicity (CAOV3) -1.57% [at 11.6 µM] | activity change, negative = cytotoxicity (CASKI) 16.3% [at 11.6 µM] | activity change, negative = cytotoxicity (Es-2) 0.484% [at 11.6 µM] | activity change, negative = cytotoxicity (HeLa) 5.87% [at 11.6 µM] | activity change, negative = cytotoxicity (Hek293T) 0.59% [at 11.6 µM] | activity change, negative = cytotoxicity (JEG-3) 20.5% [at 11.6 µM] | activity change, negative = cytotoxicity (OV90) -0.89% [at 11.6 µM] | activity change, negative = cytotoxicity (PA-1) 0.696% [at 11.6 µM] | activity change, negative = cytotoxicity (SKOV3) -8.5% [at 11.6 µM] | activity change, negative = cytotoxicity (Tov-21-G) 15.7% [at 11.6 µM] | activity change, negative = cytotoxicity (Tov112D) 25.2% [at 11.6 µM]

C/C(=C\CCC(C(=O)O)C1CCC2(C)C3=C(CCC12C)C1(C)CCC(=O)C(C)(C)C1CC3)C(=O)O (centres undefined)
inactive: Potency (CAOV3) | Potency (CASKI) | Potency (Es-2) | Potency (HeLa) | Potency (Hek293T) | Potency (JEG-3) | Potency (OV90) | Potency (PA-1) | Potency (SKOV3) | Potency (Tov-21-G) | Potency (Tov112D)

CC1(C)C(=O)C(C)(C)c2cc(C(=O)Nc3ccc(C(=O)O)cc3)ccc21
inactive: Potency (CAOV3) | Potency (CASKI) | Potency (Es-2) | Potency (HeLa) | Potency (Hek293T) | Potency (JEG-3) | Potency (OV90) | Potency (PA-1) | Potency (SKOV3) | Potency (Tov-21-G) | Potency (Tov112D)

CC1NC(=O)C(Cc2c[nH]c3ccccc23)NC1=O (centres undefined)
inactive: Potency (CAOV3) | Potency (CASKI) | Potency (Es-2) | Potency (HeLa) | Potency (Hek293T) | Potency (JEG-3) | Potency (OV90) | Potency (PA-1) | Potency (SKOV3) | Potency (Tov-21-G) | Potency (Tov112D)

O=C(OCc1cccc(O)c1O[C@@H]1O[C@H](CO)[C@@H](O)[C@H](O)[C@H]1O)C1(O)C(=O)C2C=CC1C1C=CC(=O)C(O)(C(=O)OCc3cccc(O)c3O[C@@H]3O[C@H](CO)[C@@H](O)[C@H](O)[C@H]3O)C21 (some centres undefined)
inactive: activity change, negative = cytotoxicity (CAOV3) -10.6% [at 11.6 µM] | activity change, negative = cytotoxicity (CASKI) -17.5% [at 11.6 µM] | activity change, negative = cytotoxicity (Es-2) 2.61% [at 11.6 µM] | activity change, negative = cytotoxicity (HeLa) -8.79% [at 11.6 µM] | activity change, negative = cytotoxicity (Hek293T) 8.15% [at 11.6 µM] | activity change, negative = cytotoxicity (JEG-3) 0.323% [at 11.6 µM] | activity change, negative = cytotoxicity (OV90) -13.1% [at 11.6 µM] | activity change, negative = cytotoxicity (PA-1) -3.46% [at 11.6 µM] | activity change, negative = cytotoxicity (SKOV3) 4.95% [at 11.6 µM] | activity change, negative = cytotoxicity (Tov-21-G) 1.57% [at 11.6 µM] | activity change, negative = cytotoxicity (Tov112D) 2.56% [at 11.6 µM]

CC(=O)O[C@@H]1[C@H](O[C@@H]2O[C@H](CO)[C@@H](O)[C@H](O)[C@H]2O)[C@@H](O[C@@H]2O[C@@H](C)[C@H](O)[C@@H](O[C@@H]3O[C@H](CO)[C@@H](O)[C@H](O)[C@H]3O)[C@H]2O)[C@H](OC(=O)C23CCC4(C)C(=CCC5C6(C)CC(O)C(O[C@@H]7O[C@H](C(=O)O)[C@@H](O)[C@H](O)[C@H]7O)C(C)(C(=O)O)C6CCC54C)C2CC(C)(C)CC3O)O[C@@H]1C (some centres undefined)
inactive: activity change, negative = cytotoxicity (CAOV3) 14.4% [at 6.55 µM] | activity change, negative = cytotoxicity (CASKI) 24.3% [at 6.55 µM] | activity change, negative = cytotoxicity (Es-2) 1.96% [at 6.55 µM] | activity change, negative = cytotoxicity (HeLa) -1.78% [at 6.55 µM] | activity change, negative = cytotoxicity (Hek293T) 14.8% [at 6.55 µM] | activity change, negative = cytotoxicity (JEG-3) 1.97% [at 6.55 µM] | activity change, negative = cytotoxicity (OV90) 8.45% [at 6.55 µM] | activity change, negative = cytotoxicity (PA-1) 25.5% [at 6.55 µM] | activity change, negative = cytotoxicity (SKOV3) 2.37% [at 6.55 µM] | activity change, negative = cytotoxicity (Tov-21-G) 4.93% [at 6.55 µM] | activity change, negative = cytotoxicity (Tov112D) 4.44% [at 6.55 µM]
